# Data taken from PubChem BioAssay (EPA / NIEHS).
# Activity calls are given as the source filed them. Rule for the calls: active = hit-call score of the fitted dose curve at least 0.9, where 1 is the maximum; inactive = score below 0.9.
# Read-out: Monokine induced gamma interferon (MIG), CXCL9 (gene 4283)
# Test: BSK_hDFCGF_MIG: BioMAP Diversity Plus: hDFCGF Assay for Monokine induced gamma interferon (MIG) Biomarker Activity (AID 2283063)
# Settings: primary human foreskin fibroblasts; actives raise or lower the signal
# How it was run: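 ELISA read-out of MIG from primary human dermal fibroblasts 24 h post-dosing. Gain or loss of signal fitted bidirectionally, DMSO as baseline.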
SMILES,outcome,AC50
CCO[Si](CCCNC(N)=O)(OCC)OCC,inactive,–
CCCCCCCCOc1ccc(C(=O)c2ccccc2)c(O)c1,inactive,–
COc1cc(C(=O)NC2CCN(C)CC2)ccc1Nc1ncc2c(n1)N(C1CCCC1)CC(F)(F)C(=O)N2C,–,6.25 µM (active)
c1ccc2ccccc2c1,inactive,–
O=CCCCC=O,–,32.4 µM (active)
Cc1ncc(CO)c(CO)c1O,inactive,–
CCCCCCCC[Si](OCC)(OCC)OCC,inactive,–
CC(O)CC(C)(C)O (stereo not drawn),inactive,–
Clc1ccccc1C(c1ccccc1)(c1ccccc1)n1ccnc1,–,8.88 µM (active)
COc1cccc([C@H](O)C2CCN(CCc3ccc(F)cc3)CC2)c1OC,inactive,–
CCCCCCCCCCCC[N+](C)(C)C,–,30.6 µM (active)
Clc1cc(Cl)c2c(c1)N=C1CCCCCN1C2,inactive,–
CO[C@H]1/C=C/O[C@@]2(C)Oc3c(C)c(O)c4c(O)c(c(/C=N/N5CCN(C)CC5)c(O)c4c3C2=O)NC(=O)/C(C)=C\C=C\[C@H](C)[C@H](O)[C@@H](C)[C@@H](O)[C@@H](C)[C@H](OC(C)=O)[C@@H]1C,inactive,–
Oc1ccc2ccccc2c1,inactive,–
CN(C)C(=O)C1(N2CCCCC2)CCN(CC[C@@]2(c3ccc(Cl)c(Cl)c3)CN(C(=O)c3ccccc3)CCO2)CC1,–,33.3 µM (active)
CCN(CC)C(=O)c1cc(S(=O)(=O)Cc2ccccc2)c(N2CCC(c3ccccc3)CC2)cc1N(CC)CCN(C)C,inactive,–
OC12N=C(c3ccccc3)SC1Cc1cc(Cl)ccc12 (stereo not drawn),inactive,–
Cc1c2ccccc2c(C)c2c1ccc1ccccc12,inactive,–
